NPR1 activator: GC-A (human) enzyme activation. P16066. HEK293 GC-A cells, cGMP TR-FRET, EC30 ANP; 0% at EC30 ANP, 100% saturating ANP. activation, % at 10 µM. 0.14% of 370,000 active. AID 1671463; in the data active = activation above about 40%
Target sequence (P16066 whole entry, looked up): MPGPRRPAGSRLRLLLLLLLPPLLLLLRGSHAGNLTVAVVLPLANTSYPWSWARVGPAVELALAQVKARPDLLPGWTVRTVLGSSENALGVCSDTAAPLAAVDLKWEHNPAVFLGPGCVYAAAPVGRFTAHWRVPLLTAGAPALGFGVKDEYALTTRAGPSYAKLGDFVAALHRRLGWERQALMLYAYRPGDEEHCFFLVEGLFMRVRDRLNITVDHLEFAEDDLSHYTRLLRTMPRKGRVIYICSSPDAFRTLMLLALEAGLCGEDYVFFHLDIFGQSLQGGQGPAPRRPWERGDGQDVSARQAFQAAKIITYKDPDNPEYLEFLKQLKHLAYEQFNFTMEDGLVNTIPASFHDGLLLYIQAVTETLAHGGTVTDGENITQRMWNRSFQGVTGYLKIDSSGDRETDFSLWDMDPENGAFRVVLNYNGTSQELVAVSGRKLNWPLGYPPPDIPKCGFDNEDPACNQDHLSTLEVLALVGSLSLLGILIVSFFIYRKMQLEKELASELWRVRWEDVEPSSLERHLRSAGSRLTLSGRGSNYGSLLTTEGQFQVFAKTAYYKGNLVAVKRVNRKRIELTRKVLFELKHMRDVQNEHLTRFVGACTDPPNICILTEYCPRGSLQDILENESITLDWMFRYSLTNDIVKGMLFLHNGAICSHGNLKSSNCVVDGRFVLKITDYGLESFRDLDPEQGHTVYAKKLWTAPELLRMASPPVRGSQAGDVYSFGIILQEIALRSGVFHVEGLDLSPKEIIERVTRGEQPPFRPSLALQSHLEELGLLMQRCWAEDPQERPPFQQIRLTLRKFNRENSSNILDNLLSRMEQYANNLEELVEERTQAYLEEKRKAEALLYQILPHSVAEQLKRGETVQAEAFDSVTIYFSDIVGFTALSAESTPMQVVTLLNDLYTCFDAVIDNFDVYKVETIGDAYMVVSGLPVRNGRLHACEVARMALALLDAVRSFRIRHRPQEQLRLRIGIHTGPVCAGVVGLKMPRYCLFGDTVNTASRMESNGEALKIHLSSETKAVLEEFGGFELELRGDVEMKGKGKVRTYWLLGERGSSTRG
GC-B act: GC-B (human) receptor activation; P20594; activation, % at 10 µM; HEK293-GC-B cells, CNP EC30, cGMP TR-FRET; 0% at EC30 CNP, 100% saturating CNP; 0.11% of 370,000 active; AID 1920062;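 active = activation at 10 µM reaching about 35% in either raw or pattern-adjusted values, limit read from the data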
Rev-erbA mod: modulates human Rev-erb alpha binding to DNA; Rev-erbα–FITC-DNA binding, fluorescence polarization, 90 min; P20393; 0.79% of 370,000 active; activity, % at 10 µM;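 active = activity above about 14%, limit read from the data; passing the limit was not always enough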;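 also: 0% = DMSO wells with 35 nM protein and 100% = DMSO wells with 750 nM protein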
PG9 binder: PG9 antibody binding by small molecule | TR-FRET gp120-PG9 antibody binding | inhibition, % at 6.7 µM | 0.43% of 360,000 active | AID 624416; in the data active = inhibition above about 8.5%
V-ATPase pH: alters yeast V-ATPase proton transport | 0.37% of 350,000 active | S. cerevisiae, pHLuorin cytosolic pH fluorescence | response, % at 10 µM; in the data active = response mostly above about 7.3%, no sharp cut-off; inactive = mostly below about 5.4%; also: actives read high
NR1D1 mod conf: Rev-erb alpha (human) modulation, hit confirmation. 61% of 3,000 active. shares compounds with Rev-erbA mod. Rev-erb alpha FITC-DNA binding, fluorescence polarization, 90 min. activation, % at 25 µM;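 active = activation at or above a set limit, or at least 3 SD above the negative control mean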;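 also: 0% = 35 nM protein with DMSO and 100% = 750 nM protein high control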
RORg DNA counter: counter-screen for Rev-erb alpha modulators: RORgamma DNA binding. shares compounds with Rev-erbA mod. purified RORgamma protein-FITC-DNA binding, fluorescence polarization. IC50, µM. 8% of 910 active. AID 1259320;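 active = Compounds whose fitted half-maximal concentration for disrupting protein-DNA binding is below 10 micromolar; the record names Rev-erb in its text, so the target is in doubt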
An asterisk follows results filed as active; i = inactive; / = not tested or not shown; ! = not active in a repeat. Shown are actives, neighbours in structure and some others; about 1.6% of the full set was active somewhere.

SMILES	NPR1 activator	GC-B act	Rev-erbA mod	PG9 binder	V-ATPase pH	NR1D1 mod conf	others
O=C1C[C@H](c2ccc3ccccc3c2)N=C2N1/C(=C\c1ccccc1)[C@@H](c1ccccc1C(F)(F)F)N2Cc1ccc2c(c1)OCO2	-0.5	6.0	3.5	/	/	/
C[C@H]1/C=C/CC(=O)N[C@@H](c2ccc3ccccc3c2)[C@@H](C)/C=C/CC(=O)N[C@H]1c1ccc2ccccc2c1	-0.6	-0.6	6.9	/	/	/
O=[N+]([O-])c1ccc(OCCCN2CCC(C(O)(c3ccccc3)c3ccccc3)CC2)c(Cl)c1	-16.6	-5.8	-1.4	/	/	/
COc1cccc(C(=O)Nc2ccc(-c3nc4ccccc4o3)c(O)c2)c1	3.0	-2.0	85.5*	1.9	-1.7	64.3*	RORg DNA counter=>40
CC(C)C(NC(=O)c1ccccc1NC(=O)c1ccco1)C(=O)O (stereo unspecified)	1.6	2.2	-4.1	0.2	0.0	/
COc1ccc(OC)c(-c2csc(NC(=O)c3ccc4c(c3)OCO4)n2)c1	0.5	-2.1	48.8*	-1.9	3.4	50.6*	RORg DNA counter=i
Cc1cccc(Cl)c1NC(=O)N(C)c1ccccc1	-6.3	-15.5	15.9*	2.6	/	1.1
COc1ccccc1N(C)S(=O)(=O)c1ccc(Cl)c(C(=O)OCc2c(C)noc2C)c1	-2.8	-0.7	18.1*	0.2	0.5	16.8
COC(=O)c1cc(-c2cc(F)cc(OC)c2)c(=O)n2c1CCC2	0.2	-1.2	-0.4	/	/	/
O=c1sc(N2CCN(c3ccccc3F)CC2)nc2ccsc12	-0.5	-3.6	24.0*	-2.3	-3.3	13.8*
CN(C)c1ccc(/C=C/c2cc[n+](C)cc2)cc1	-19.0	-28.1	28.0*	-21.6	6.2	43.5*	RORg DNA counter=>40
COc1cc(/C=C(\C#N)C(=O)Nc2ccccc2F)ccc1OCCN1CCOCC1	0.2	2.9	-0.2	-1.9	2.7	/
O=C1COc2ccc(C(=O)CSc3nc4ccccc4c(=O)n3-c3ccc(Cl)c(Cl)c3)cc2N1	-6.1	-1.6	25.8*	-0.2	1.4	6.7
Cc1ccc2c(c1)S(=O)(=O)c1ccc3ccccc3c1N2	4.2	6.0	31.6*	-3.1	1.3	14.6*
CSc1nc(-c2ccc(C)cc2)nc(N)c1C#N	0.1	-4.4	30.6*	1.6	-4.8	8.3
CC(C)CNC(=O)OCc1cn(Cc2cccc(F)c2F)nn1	1.9	6.4	4.0	/	/	/
CCOc1ccc(-c2nnn(CC(=O)c3cc(OC)ccc3OC)n2)cc1	-2.0	0.2	18.9*	-1.9	2.3	4.8
COc1cccc(-c2nc(C(N)=O)c3[nH]c(=O)n(-c4ccccc4)c3n2)c1OC	-1.5	4.4	-10.6	1.9	0.9	/
Cc1ccc(-c2c(C#N)c(N)nc3c2CCCCC3)cc1	-5.5	1.1	31.2*	0.2	-0.8	19.8*
Cc1ccc(-c2nc(N)c3c(-c4ccc(C)cc4)nn(C(C)(C)C)c3n2)cc1	0.1	-3.4	30.2*	1.1	/	-0.9
Cc1ccc(OCC(=O)Nc2ccc(O)c(-c3nc4ccccc4o3)c2)cc1	5.0	4.3	102.6*	6.6	-1.1	38.4*	RORg DNA counter=i
CCOc1cc(/C=C2/C(=N)N3C=CSC3=NC2=O)ccc1OCCCOc1ccccc1C	-10.5	-10.2	18.4*	-1.0	-0.7	4.7
Cc1cccc(NC(=O)Cn2cc(C(=O)C3CC3)c3ccccc32)c1	-2.9	-6.2	5.9	1.1	1.9	/
CN(C)c1ccc(C=C2C=C(c3ccccc3)OC2=O)cc1	-0.2	0.0	31.9*	-2.4	0.5	0.5
COC(=O)C1CN(CC(C)C)CCS(=O)(=O)N1Cc1ccc(Cl)cc1 (stereo unspecified)	-2.5	-2.2	0.3	/	/	/
CC(=O)c1cc(-c2ccccc2-c2ccccc2)c(=O)n2c1CCC2	-0.1	-4.2	-1.5	/	/	/
O=c1c2[nH]c3ccc(Cl)cc3c2ncn1CCN1CCCCC1	-1.5	-1.9	1.3	-1.7	5.1	/
CCOc1ccc(NC(=O)CNC(=O)c2nn(-c3ccc(OC)cc3)c(=O)c3ccccc23)cc1	-1.7	4.2	32.1*	3.8	1.3	10.7
O=C(O)c1cccc(-c2ccc(/C=N/Nc3ccc([N+](=O)[O-])cc3)o2)c1	6.4	-8.4	5.4	-3.0	-1.9	/

Bioassay records as filed in PubChem.
